The structures appear in SMILES notation. The source made the active and inactive calls.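 How the source made its calls, unless noted: active means fluorescence slope higher than the sample average by over 3 SD (cut at about -0.22 in these data, passing the limit was not always enough); inactive means the rest.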

Voltage-gated potassium channel subunit beta-2 (Rattus norvegicus), sequence (P62483 whole entry, looked up): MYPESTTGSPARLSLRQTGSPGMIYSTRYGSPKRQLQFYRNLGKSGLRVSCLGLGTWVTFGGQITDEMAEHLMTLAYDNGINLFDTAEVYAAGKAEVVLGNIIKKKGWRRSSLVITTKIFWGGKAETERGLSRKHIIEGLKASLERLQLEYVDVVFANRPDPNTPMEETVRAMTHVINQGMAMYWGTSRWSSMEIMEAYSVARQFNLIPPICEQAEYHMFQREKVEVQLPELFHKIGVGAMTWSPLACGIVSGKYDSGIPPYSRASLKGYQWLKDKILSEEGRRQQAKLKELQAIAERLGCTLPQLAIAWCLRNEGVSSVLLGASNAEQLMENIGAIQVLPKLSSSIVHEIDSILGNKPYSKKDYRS

System in the first experiment: not listed separately
The experiment in a line: inhibitors of E-selectin induction by TNFa, primary screen, imaging, HUVEC, immunofluorescence, MLSMR starter and 10KST1 sets (AID 487;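 active means visually confirmed hit in the image check and inhibition above 20%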;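 on inhibition: signal is fraction of cell area covered by stained E-selectin grains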;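 on nuclei count: 100% = median nuclei count of all wells on the same plate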). To be noted: HUVEC TNFalpha-induced E-selectin immunofluorescence imaging, at 2 µM; inhibition: stronger effect = higher value; nuclei count: measured here: cell number, toxicity.
For orientation: inhibition means the drop in the measured response relative to a control, in per cent. Take `CCCNC(=O)NC1C(NC(=O)NCCC)N(C)C(=O)N1C` (stereo not given): the nuclei count was 116% and the inhibition was -60.1% (inactive).

For the compound `COc1ccccc1NC(=O)C(C)NS(=O)(=O)c1ccc(F)cc1` (stereo not given), the inhibition is -22.4% (inactive) and the nuclei count is 100%.

For `Cc1oc(-c2ccccc2F)nc1CS(=O)(=O)CC(=O)N1CCN(Cc2ccccc2)CC1`, the inhibition is -96.8% (inactive) and the nuclei count was found to be 109%.

Regarding `CCCOC(=O)c1[nH]c2c(c1C)C(=O)CC(c1ccc(OC)c(OC)c1)C2` (stereo not given), the inhibition is 17.6% (inactive) and the nuclei count was 47.3%.

For `N#Cc1c(-c2ccccc2)nc(N2CCCCCC2)[nH]c1=O`, the nuclei count stood at 116% and the inhibition is -43.6% (inactive).

In the case of `CCOc1ccc(-n2cc(C(=O)N3CCN(C)CC3)c3cc(OC)c(OC)cc3c2=O)cc1`, the inhibition was -54.1% (inactive) and the nuclei count was 121%.

For the compound `Cc1ccc(CCNC(=O)C2CCCN(S(=O)(=O)c3cnc[nH]3)C2)cc1` (stereo not given), the inhibition is -89.2% (inactive) and the nuclei count amounted to 135%.

Take `Cc1cnc(C(=O)Nc2nnc(C(C)C)s2)cn1`: the inhibition was -28.6% (inactive) and the nuclei count stood at 118%.

Consider `COc1ccccc1NC(=O)Cn1nnc(-c2ccccc2NC(=O)c2ccco2)n1`, for which the inhibition was -29.7% (inactive) and the nuclei count was 117%.

For `O=C1CCc2cc(S(=O)(=O)N3CCC(C(=O)NCc4ccccn4)CC3)ccc2N1`, the nuclei count turned out to be 110% and the inhibition was -26.3% (inactive).

Consider `COc1ccc(OCCSc2nc3ccccc3n2CC(=O)O)cc1`, for which the nuclei count was found to be 133% and the inhibition is -133% (inactive).

For `Cc1cccc(C(OC(=O)c2ccco2)C(=O)NCc2ccccc2)n1` (stereo not given), the inhibition is -79.6% (inactive) and the nuclei count was found to be 106%.

As to `CCCCN(CC)CCNC(=O)c1cc2c(C)nc3ccccc3c2o1`, the inhibition was -28.4% (inactive) and the nuclei count is 110%.

Turning to `O=C(NC1CCCC1)C(c1ccco1)N(Cc1ccccc1)C(=O)c1csnn1` (stereo not given), the inhibition was -9.3% (inactive) and the nuclei count turned out to be 107%.

Consider `CC(C)(C)NC(=O)NC(=O)COc1ccccc1C#N`, for which the inhibition is -27% (inactive) and the nuclei count turned out to be 139%.

On to `COc1cccc2cc(C(=O)C3=C(O)C(=O)N(CCCN4CCOCC4)C3c3ccncc3)oc12` (stereo not given), for which the nuclei count was found to be 120% and the inhibition is -14.9% (inactive).

As to `CCOC(=O)N1CCN(c2cc(=O)n(-c3ccccc3Cl)c(=O)[nH]2)CC1`, the inhibition was 15% (inactive) and the nuclei count was 90.2%.

For `Cn1nnnc1SCC(=O)N1CCN(c2cccc(Cl)c2)CC1`, the inhibition is -206% (inactive) and the nuclei count came out at 115%.

`CCOc1ccccc1OCC(=O)NCc1ccco1`: the inhibition was -16.4% (inactive) and the nuclei count was 92%.

Consider `CCN1C(=O)C(C(=O)Nc2ccc(OC)cc2)C2CC1(C)Oc1ccccc12` (stereo not given), for which the inhibition was -4.8% (inactive) and the nuclei count amounted to 102%.

As to `O=C(Nc1ccc(Cl)cn1)c1cccnc1`, the inhibition is -1.5% (inactive) and the nuclei count turned out to be 102%.

`CCOC(=O)CSc1nc2c(c(-c3ccc(C)o3)c1C#N)CCCC2`: the nuclei count came out at 128% and the inhibition is -63.3% (inactive).

As to `CCn1c(Cc2ccccc2)nnc1SCC(=O)Nc1cc(C)on1`, the nuclei count was determined as 112% and the inhibition was -15.6% (inactive).

For the compound `Cn1c(=O)[nH]c(=O)c2[nH]c(NCCCN3CCOCC3)nc21`, the nuclei count stood at 112% and the inhibition is -36.4% (inactive).

Take `CC1CCN(Cc2nc3c(c(=O)n(C)c(=O)n3C)n2Cc2cccc3ccccc23)CC1`: the inhibition is -26.6% (inactive) and the nuclei count worked out at 131%.

On to `Fc1cccc2sc(N3CCOCC3)nc12`, for which the inhibition was 6.6% (inactive) and the nuclei count is 51.7%.

As to `Cc1cc(NC(=O)CSc2nc3c(c(=O)n2Cc2ccccc2)SC(C)C3)no1` (stereo not given), the nuclei count was determined as 86.8% and the inhibition was 15.8% (inactive).

Regarding `Clc1ccc(CSc2nnc(Cn3cnc4ccccc43)o2)cc1`, the inhibition is -1.1% (inactive) and the nuclei count came out at 98.2%.

For `O=C1c2ccccc2NC2CCCCCN12` (stereo not given), the nuclei count is 110% and the inhibition was 13.9% (inactive).

`CCOc1ccc(-c2cc(C(=O)N3CCN(c4ccccn4)CC3)c3ccccc3n2)cc1`: the inhibition was -19.3% (inactive) and the nuclei count was found to be 111%.

On to `COc1ccc(Cn2nnnc2C(c2cccs2)N2CCOCC2)cc1` (stereo not given), for which the nuclei count came out at 114% and the inhibition is -10.4% (inactive).

In the case of `CN1C(=O)CC(N2CCC(C(N)=O)(N3CCCCC3)CC2)C1=O` (stereo not given), the nuclei count was determined as 117% and the inhibition was 10.3% (inactive).

For the compound `CC1CCCN(C(=O)c2cc3c(-c4ccc(Cl)cc4)nn(C)c3s2)C1` (stereo not given), the inhibition is -30.2% (inactive) and the nuclei count worked out at 111%.

For the compound `CCN1CCN(Cc2nc3c(c(=O)[nH]c(=O)n3C)n2Cc2ccccc2Cl)CC1`, the inhibition is -20.8% (inactive) and the nuclei count was found to be 95.5%.

Take `CS(=O)(=O)c1ccc2nc(NC(=O)C3C4C=CC(C4)C3C(=O)O)sc2c1` (stereo not given): the inhibition is -113% (inactive) and the nuclei count was 115%.

Turning to `NC(=O)c1c(NC(=O)CN2CCCC2)sc2c1CCCC2`, the nuclei count was 84.6% and the inhibition was 15.2% (inactive).

For `CCOc1ccc(C(=O)CN2CCN(S(=O)(=O)c3ccc(OC)cc3)CC2)cc1`, the inhibition is -29.2% (inactive) and the nuclei count is 92.2%.

With `O=C1NC(=O)C(CC(=O)N(Cc2ccco2)C2(C(=O)NC3CCCC3)CCCCC2)N1` (stereo not given), the nuclei count is 127% and the inhibition is -67.8% (inactive).

As for `COCCn1c(SCC(=O)Nc2cccc(OC)c2)nnc1-c1ccc(Cl)cc1`, the inhibition is -19.6% (inactive) and the nuclei count worked out at 97.1%.

For `CN(C)c1nc(Oc2ccc(=O)n(C)n2)nc(N2CCOCC2)n1`, the inhibition was 31.4% (inactive) and the nuclei count came to 96.5%.

Another experiment addresses Voltage-gated potassium channel subunit beta-2 (Rattus norvegicus) (UniProt P62483). The experiment in a line: KvBeta enzyme negative modulators, primary screen, biochemical, NADPH fluorescence (AID 622).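 Further: slope of raw intensity against log time taken from 70 to 1610 s.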 To be noted: recombinant KvBeta, 4-cyanobenzaldehyde reduction, at 10 µM, stronger effect = higher value.
For `CCCNC(=O)NC1C(NC(=O)NCCC)N(C)C(=O)N1C` (stereo not given), the fluorescence slope is -0.461 (inactive).

Take `COc1ccccc1NC(=O)C(C)NS(=O)(=O)c1ccc(F)cc1` (stereo not given): the fluorescence slope is -0.476 (inactive).

Regarding `Cc1oc(-c2ccccc2F)nc1CS(=O)(=O)CC(=O)N1CCN(Cc2ccccc2)CC1`, the fluorescence slope is -0.498 (inactive).

As to `CCCOC(=O)c1[nH]c2c(c1C)C(=O)CC(c1ccc(OC)c(OC)c1)C2` (stereo not given), the fluorescence slope was -0.408 (inactive).

In the case of `N#Cc1c(-c2ccccc2)nc(N2CCCCCC2)[nH]c1=O`, the fluorescence slope is -0.41 (inactive).

Consider `CCOc1ccc(-n2cc(C(=O)N3CCN(C)CC3)c3cc(OC)c(OC)cc3c2=O)cc1`, for which the fluorescence slope is -0.524 (inactive).

Regarding `Cc1ccc(CCNC(=O)C2CCCN(S(=O)(=O)c3cnc[nH]3)C2)cc1` (stereo not given), the fluorescence slope is -0.577 (inactive).

For `Cc1cnc(C(=O)Nc2nnc(C(C)C)s2)cn1`, the fluorescence slope is -0.5 (inactive).

Turning to `COc1ccccc1NC(=O)Cn1nnc(-c2ccccc2NC(=O)c2ccco2)n1`, the fluorescence slope is -0.408 (inactive).

Regarding `O=C1CCc2cc(S(=O)(=O)N3CCC(C(=O)NCc4ccccn4)CC3)ccc2N1`, the fluorescence slope was -0.578 (inactive).

`COc1ccc(OCCSc2nc3ccccc3n2CC(=O)O)cc1`: the fluorescence slope was -0.356 (inactive).

Turning to `Cc1cccc(C(OC(=O)c2ccco2)C(=O)NCc2ccccc2)n1` (stereo not given), the fluorescence slope was -0.478 (inactive).

In the case of `CCCCN(CC)CCNC(=O)c1cc2c(C)nc3ccccc3c2o1`, the fluorescence slope was -0.544 (inactive).

Take `O=C(NC1CCCC1)C(c1ccco1)N(Cc1ccccc1)C(=O)c1csnn1` (stereo not given): the fluorescence slope was -0.582 (inactive).

Consider `CC(C)(C)NC(=O)NC(=O)COc1ccccc1C#N`, for which the fluorescence slope was -0.591 (inactive).

In the case of `COc1cccc2cc(C(=O)C3=C(O)C(=O)N(CCCN4CCOCC4)C3c3ccncc3)oc12` (stereo not given), the fluorescence slope was -0.478 (inactive).

Regarding `CCOC(=O)N1CCN(c2cc(=O)n(-c3ccccc3Cl)c(=O)[nH]2)CC1`, the fluorescence slope is -0.581 (inactive).

Regarding `Cn1nnnc1SCC(=O)N1CCN(c2cccc(Cl)c2)CC1`, the fluorescence slope was -0.619 (inactive).

For the compound `CCOc1ccccc1OCC(=O)NCc1ccco1`, the fluorescence slope was -0.409 (inactive).

Regarding `CCN1C(=O)C(C(=O)Nc2ccc(OC)cc2)C2CC1(C)Oc1ccccc12` (stereo not given), the fluorescence slope was -0.305 (inactive).

Turning to `O=C(Nc1ccc(Cl)cn1)c1cccnc1`, the fluorescence slope was -0.473 (inactive).

With `CCOC(=O)CSc1nc2c(c(-c3ccc(C)o3)c1C#N)CCCC2`, the fluorescence slope was -0.447 (inactive).

`CCn1c(Cc2ccccc2)nnc1SCC(=O)Nc1cc(C)on1`: the fluorescence slope is -0.513 (inactive).

As for `Cn1c(=O)[nH]c(=O)c2[nH]c(NCCCN3CCOCC3)nc21`, the fluorescence slope is -0.613 (inactive).

On to `CC1CCN(Cc2nc3c(c(=O)n(C)c(=O)n3C)n2Cc2cccc3ccccc23)CC1`, for which the fluorescence slope was -0.427 (inactive).

In the case of `Fc1cccc2sc(N3CCOCC3)nc12`, the fluorescence slope was -0.387 (inactive).

Regarding `Cc1cc(NC(=O)CSc2nc3c(c(=O)n2Cc2ccccc2)SC(C)C3)no1` (stereo not given), the fluorescence slope was -0.417 (inactive).

As for `Clc1ccc(CSc2nnc(Cn3cnc4ccccc43)o2)cc1`, the fluorescence slope was -0.48 (inactive).

In the case of `O=C1c2ccccc2NC2CCCCCN12` (stereo not given), the fluorescence slope was -0.417 (inactive).

As for `CCOc1ccc(-c2cc(C(=O)N3CCN(c4ccccn4)CC3)c3ccccc3n2)cc1`, the fluorescence slope was -0.473 (inactive).

As for `COc1ccc(Cn2nnnc2C(c2cccs2)N2CCOCC2)cc1` (stereo not given), the fluorescence slope is -0.419 (inactive).

Consider `CN1C(=O)CC(N2CCC(C(N)=O)(N3CCCCC3)CC2)C1=O` (stereo not given), for which the fluorescence slope is -0.593 (inactive).

For the compound `CC1CCCN(C(=O)c2cc3c(-c4ccc(Cl)cc4)nn(C)c3s2)C1` (stereo not given), the fluorescence slope was -0.607 (inactive).

Take `CCN1CCN(Cc2nc3c(c(=O)[nH]c(=O)n3C)n2Cc2ccccc2Cl)CC1`: the fluorescence slope is -0.583 (inactive).

As to `CS(=O)(=O)c1ccc2nc(NC(=O)C3C4C=CC(C4)C3C(=O)O)sc2c1` (stereo not given), the fluorescence slope was -0.41 (inactive).

For `NC(=O)c1c(NC(=O)CN2CCCC2)sc2c1CCCC2`, the fluorescence slope was -0.599 (inactive).

For the compound `CCOc1ccc(C(=O)CN2CCN(S(=O)(=O)c3ccc(OC)cc3)CC2)cc1`, the fluorescence slope is -0.391 (inactive).

Regarding `O=C1NC(=O)C(CC(=O)N(Cc2ccco2)C2(C(=O)NC3CCCC3)CCCCC2)N1` (stereo not given), the fluorescence slope is -0.534 (inactive).

Turning to `COCCn1c(SCC(=O)Nc2cccc(OC)c2)nnc1-c1ccc(Cl)cc1`, the fluorescence slope is -0.598 (inactive).

In the case of `CN(C)c1nc(Oc2ccc(=O)n(C)n2)nc(N2CCOCC2)n1`, the fluorescence slope is -0.632 (inactive).

These data come from PubChem BioAssay.
